Measured values from PubChem BioAssay (NCI).
This is part of a sample that, as a whole, favours compounds with a hit. Of some 83,000 tested, about 20% had one in any assay.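 Interpretation: 100, growth as untreated; towards 0, rising growth inhibition; 0, no net growth; 0 to -100, cell death. Compounds scoring below 10 were considered active.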 Unmarked numbers belong to inactive results. The source made the active and inactive calls.

Key:
Test in all cases: NCI-60 one-dose screen, 48 h (100 = growth as untreated, 0 = no growth, -100 = all killed)
Details in all cases: 10 µM unless noted
DU-145 prostate = tested on: DU-145 prostate
K-562 leukemia = tested on: K-562 leukemia
MALME-3M melanoma = tested on: MALME-3M melanoma
MDA-MB-231 breast = tested on: MDA-MB-231 breast
RXF 393 renal = tested on: RXF 393 renal
SF-268 CNS = tested on: SF-268 CNS
SF-295 CNS = tested on: SF-295 CNS
SF-539 CNS = tested on: SF-539 CNS
UACC-257 melanoma = tested on: UACC-257 melanoma

Compound | growth (DU-145 prostate) | growth (K-562 leukemia) | growth (MALME-3M melanoma) | growth (MDA-MB-231 breast) | growth (RXF 393 renal) | growth (SF-268 CNS) | growth (SF-295 CNS) | growth (SF-539 CNS) | growth (UACC-257 melanoma)
COc1cc(/C=C/[N+](=O)[O-])cc(OC)c1 | -63% (active) | 0.863% (active) | 24.1% | 13.4% | -90% (active) | 25.7% | 46.5% | -72.2% (active) | -16.4% (active)
O=C(O)c1c(Cl)n(Cc2ccc(O)cc2)c2ccc(O)cc12 | 111% | 112% | 106% | 102% | 46.6% | 101% | 101% | 98.8% | 101%
COc1ccc([As]=[As]c2ccc(OC)c(NCS(=O)(=O)O)c2)cc1NCS(=O)(=O)O (stereo not drawn) | 43.1% | -2.74% (active) | -44.6% (active) | 4.41% (active) | -17.9% (active) | 17.8% | 80% | 2.54% (active) | 27.6%
NC(=S)c1cn(C2OC(CO)C(O)C2O)c2ncnc(N)c12 (stereo not drawn) | -18.8% (active) | -42.3% (active) | -30.5% (active) | -9.11% (active) | -55.9% (active) | -20.9% (active) | -3.13% (active) | -53.1% (active) | -1.27% (active)
CCC1CC(O)c2c(O)c3c(c(O)c2C1O)C(=O)c1cccc(O)c1C3=O (stereo not drawn) (tested in a mixture with another compound) | -1.28% (active) | -44.1% (active) | -92.3% (active) | -18.8% (active) | -27% (active) | -24% (active) | -24% (active) | -64.5% (active) | -25.3% (active)
O=C(Nc1ccc([N+](=O)[O-])cc1)C(Cl)(Cl)Cl | 96.7% | 98.2% | 97.6% | 95% | 116% | 97.6% | 96.9% | 94.2% | 96.7%
CCCCCCCCCCCCCCCCCC1OC[C@H](COC(=O)O[C@@H](C(=O)O[C@H]2C[C@@]3(O)[C@@H](OC(=O)c4ccccc4)[C@@H]4[C@]5(OC(C)=O)CO[C@@H]5C[C@H](O)[C@@]4(C)C(=O)[C@H](OC(C)=O)C(=C2C)C3(C)C)[C@@H](NC(=O)c2ccccc2)c2ccccc2)O1 (stereo partly drawn) | 45.7% | 37.5% | 58.9% | 47.2% | 65.2% | 73.3% | 53% | 43.3% | 72.2%
O=[N+]([O-])c1cc(I)cc([N+](=O)[O-])c1 | 105% | 97.9% | 101% | 95.7% | 111% | 94.2% | 110% | 101% | 98%
Cc1cc(N(CCCl)CCCl)ccc1C=Nc1ccccc1-c1ccccc1 | 61.2% | 85% | 77.1% | 94.4% | 45.5% | 62.8% | 27.2% | 61.7% | 55.3%
CC(=O)Nc1nc2c(s1)CC[C@@]1(C)C2=CC[C@H]2[C@@H]3CC[C@H](O)[C@@]3(C)CC[C@@H]21 | 81.7% | 17.5% | 56.9% | 81.5% | 23.5% | 73.4% | 36.4% | 8.5% (active) | 82%
NC(CCl)CCl | 105% | 116% | 92.6% | 102% | 107% | 103% | 93.9% | 95.1% | 102%
O=C(CN1CCN(C(=O)c2ccco2)CC1)Nc1ccc(Cl)cc1C(=O)c1ccccc1Cl | 111% | 80.6% | 104% | 49.2% | -11.8% (active) | 90.7% | 109% | 99.8% | 86.2%
COC(=O)CC[C@H](Cc1ccccc1)NC(=O)c1csc([C@@H](C[C@H](C(C)C)N(C)C(=O)[C@@H](NC(=O)[C@H]2CCCCN2C)C(C)C)OC(C)=O)n1 | 39.1% | 24.4% | 74.2% | 36.8% | 69.6% | 26.6% | 32% | 9.4% (active) | 66.6%
CC[C@H](C)[C@H](NC(=O)[C@H]1CCCCN1C)C(=O)N(C)[C@H](C[C@@H](OC(C)=O)c1cccc(C(=O)N[C@@H](Cc2ccccc2)C[C@H](C)C(=O)O)n1)C(C)C | -16.1% (active) | 7.77% (active) | 64.1% | -0.17% (active) | 31.2% | 18% | 2.98% (active) | -10.7% (active) | 47.9%
CCN1C(=O)C(=C/C=C/c2ccccc2)C(=O)N(CC)C1=O | 76.4% | 79.4% | 82.5% | 86.4% | 109% | 72.5% | 105% | 109% | 93.9%
C/C(=C\c1ccn(-c2ccc(N)c(F)c2)n1)[C@@H]1C[C@@H]2O[C@]2(C)CCC[C@H](C)[C@H](O)[C@@H](C)C(=O)C(C)(C)[C@@H](O)CC(=O)O1 | -26% (active) | 10.5% | 46.3% | 19.6% | 0.639% (active) | 30% | 17.1% | -26.4% (active) | 68.7%
c1cc2c(c3c1CCNC3)OCO2 | 120% | 106% | 94.8% | 100% | 104% | 102% | 96.4% | 105% | 78.5%
CN1CCC(c2c[nH]c3ccccc23)C1 (stereo not drawn) | 110% | 109% | 112% | 103% | 128% | 111% | 105% | 127% | 55.5%
COC(=O)[C@@H](C)C[C@H](Cc1ccccc1)NC(=O)c1csc([C@@H](C[C@H](C(C)C)N(C)C(=O)[C@@H](NC(=O)[C@H]2CCCCN2C)C(C)C)OC(C)=O)n1 | 10.3% | 1.46% (active) | 51.5% | 1.38% (active) | 75.3% | 17.1% | -2.48% (active) | -23% (active) | 41.7%
CCCCC1(CCC)C(=O)NC(=S)NC1=O | 119% | 121% | 119% | 113% | 195% | 107% | 102% | 94.9% | 131%
CC(=O)O[C@H]1C(=O)[C@@]2(C)[C@H]([C@H](OC(=O)c3ccccc3)[C@]3(O)C[C@H](OC(=O)[C@H](OC(=O)OC[C@H]4COC(C)(C)O4)[C@@H](NC(=O)c4ccccc4)c4ccccc4)C(C)=C1C3(C)C)[C@]1(OC(C)=O)CO[C@@H]1C[C@@H]2O | 5.18% (active) | 11.6% | 27.2% | -4.56% (active) | -7.11% (active) | 29.7% | -6.58% (active) | -13.3% (active) | 48.3%
COC(=O)[C@H](C[C@H](Cc1ccccc1)NC(=O)c1csc([C@@H](C[C@H](C(C)C)N(C)C(=O)[C@@H](NC(=O)[C@H]2CCCCN2C)C(C)C)OC(C)=O)n1)NC(=O)OCc1ccccc1 | -18.2% [8.5 µM] (active) | 5.76% [8.5 µM] (active) | -53.7% [8.5 µM] (active) | 5.23% [8.5 µM] (active) | 20.4% [8.5 µM] | 13.1% [8.5 µM] | 8.4% [8.5 µM] (active) | -21.7% [8.5 µM] (active) | 13.9% [8.5 µM]
CC(=O)ONc1ccc([N+](=O)[O-])c(C(F)(F)F)c1 | 108% | 105% | 111% | 102% | 115% | 95.3% | 97.8% | 93.5% | 110%
CCN(CCO)C(Cc1ccccc1)c1ccccc1 (stereo not drawn) | 105% | 107% | 96.5% | 101% | 106% | 101% | 95.5% | 106% | 114%
COc1ccc2c(c1)c(-c1nc(-c3c[nH]c4ncccc34)cs1)cn2CCCCN1CCCCC1 | -14.6% (active) | -73.7% (active) | -76.1% (active) | -75.9% (active) | -85.8% (active) | -50.9% (active) | -64.9% (active) | -80.9% (active) | -82.3% (active)
Cc1cc(C)c(CBr)c(C)c1 | 107% | 107% | 99.3% | 106% | 100% | 105% | 101% | 93.5% | 96.8%
CC12CCC(O)CC1=CCC1C2CCC2(C)C(O)CCC12 (stereo not drawn) | 105% | 115% | 102% | 105% | 101% | 102% | 96.2% | 98.9% | 110%
